Binding remaining, % of control data for 16 compounds are collected here from PubChem BioAssay AID485284 (NMMLSC, 2010).

SMILES strings stand for the structures. Measured potencies and affinities stand elsewhere.

This assay is described as follows: loss of vesicle association with mouse CD8+ T cells – mouse 2C CD8+ T cells, flow cytometry, dose response (AID 485284).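 Also: drosophila derived vesicles carrying Ld MHC with QL9 peptide plus B7-1 and ICAM-1; vesicle binding seen as anti-B7-1 PE fluorescence on CD8 gated cells.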 As to conditions: 2C mouse CD8+ T cell-exosome binding; at 45 µM (top of the series).
For `COc1ccc(NC(=O)C2CCC(C(C)(C)C)CC2)cc1S(=O)(=O)N1CCCCC1` (stereo unspecified), the binding remaining, % of control is 97.1%.

For `CC(C)(C)Nc1nc2nonc2nc1NC(C)(C)C`, the binding remaining, % of control turned out to be 147%.

In the case of `O=C(NCCC1=CCCCC1)C(=O)NCC(c1ccco1)N1CCN(c2ccccc2F)CC1` (stereo unspecified), the binding remaining, % of control stood at 136%.

As to `CN(C)S(=O)(=O)c1cccc(-n2sc3ccccc3c2=O)c1`, the binding remaining, % of control stood at 73.9%.

With `O=S(=O)(c1ccc(F)cc1)N1CCC(O)(c2ccc3c(c2)OCO3)CC1`, the binding remaining, % of control was determined as 108%.

For `Cc1ccccc1C(=O)N1CCC(C(=O)Nc2ccc(C)c(S(=O)(=O)N3CCCCC3)c2)CC1`, the binding remaining, % of control is 134%.

As for `CCOc1ccc(-c2csc(NNC3=NCCCCC3)n2)cc1`, the binding remaining, % of control amounted to 156%.

As for `C[N+]1(C)CC2([N+](=O)[O-])CC=C(Oc3ccccc3)C([N+](=O)[O-])(C2)C1` (stereo unspecified), the binding remaining, % of control is 24.8%.

Consider `CCCNC(=O)c1nc2ncc(Br)cn2n1`, for which the binding remaining, % of control amounted to 153%.

On to `COc1ccc([C@H]2CC(=O)C=C(/C=C/c3ccccc3)C2)cc1`, for which the binding remaining, % of control was determined as 52.1%.

For the compound `NC(=O)CCS(=O)(=O)CCN1CCN(S(=O)(=O)c2ccc3c(c2)CCC3)CC1`, the binding remaining, % of control was determined as 170%.

For `O=C(/C=C/c1ccc(Br)cc1)c1ccc(NC(=O)c2ccco2)cc1`, the binding remaining, % of control was 98.2%.

Consider `CCCCN(C(=O)CCCc1nc2ccccc2s1)c1c(N)n(CC(C)C)c(=O)[nH]c1=O`, for which the binding remaining, % of control worked out at 187%.

Regarding `O=C(Cc1cccc(NC(=O)C2CCCN(C(=O)C3CC3)C2)c1)Nc1cccc(C(=O)N2CCCC2)c1` (stereo unspecified), the binding remaining, % of control is 47.2%.

Take `CNCc1cn2cc(Cl)ccc2n1`: the binding remaining, % of control amounted to 125%.

`CC(C)(C)NC(=O)COc1ccc(CNCc2cccnc2)cc1`: the binding remaining, % of control worked out at 90.5%.
